Experimental data: PubChem BioAssay (EPA / NIEHS)
Records with an inconclusive call do not appear. The source made the active and inactive calls. Rule for the calls: active = hit-call score of the fitted dose curve at least 0.9, where 1 is the maximum; inconclusive = response in the unintended direction; inactive = score below 0.9.

experiment: Tanguay_ZF_120hpf_PE_legacy: (Legacy) Oregon State University Tanguay Lab 120 Hour Post-fertilization zebrafish Assay for Pericardial Edema (AID 2283640);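 for AC50: potency for increased incidence of pericardial edema versus DMSO baseline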
Description: Tanguay_ZF_120hpf_legacy is a whole embryo, multiplexed endpoint assay using zebrafish larvae exposed for 120 hours post fertilization on a 96-well plate.Tanguay_ZF_120hpf_PE_legacy is one of one assay component(s) measured or calculated from the Tanguay_ZF_120hpf_legacy assay. It is designed to make measurements of zebrafish development as detected with brightfield microscopy of developing zebrafish embryos.Data from the assay component Tanguay_ZF_120hpf_PE_legacy was analyzed into 1 assay endpoints. This assay endpoint, Tanguay_ZF_120hpf_PE_legacy, was analyzed in the positive analysis fitting direction relative to DMSO as the negative control and baseline of activity. Using a type of morphology reporter, gain-of-signal activity can be used to understand changes in developmentals as they relate to the whole embryo. To generalize the intended target to other relatable targets, this assay endpoint is annotated to the zebrafish development intended target family, where the subfamily is embryonic morphogenesis.
Zebrafish husbandry: Tropical 5D wild-type adult zebrafish were housed in at an approximate density of 1000 per 100 gallon tank at the Sinnhuber Aquatic Research Laboratory, Oregon State University, Corvallis, OR. Each tank was kept at standard laboratory conditions of 28C on a 14-h light/10-h dark photoperiod in fish water consisting of reverse osmosis water supplemented with a commercially available salt (Instant Ocean). Spawning funnels were placed into the tanks the night prior, and embryos were collected and staged. […] Ten microliters of each row of dilution plate 2 was added to 2 exposure plates. The final DMSO concentration used was 0.64% (vol/vol). Thirty-two embryos were also exposed to 5uM trimethyltin chloride (positive control). Plates were sealed to prevent evaporation and foil covered to reduce light exposure and kept in a 28C incubator. Embryos were statically exposed until 120 hpf. At 24 hpf, embryos were assessed for photomotor response using a custom photomotor response analysis tool (PRAT) and for developmental toxicity endpoints (MO24: mortality at 24 hpf, DP: developmental progression, SM: spontaneous movement, and NC: notochord distortion). At 120 hpf, locomotor activity was measured using Viewpoint Zebralab and assessed for 18 endpoints. Zebrafish acquisition and analysis program (ZAAP), a custom program designed to inventory, acquire, and manage zebrafish data, was used to collect developmental endpoints as either present or absent (i.e., binary responses were recorded). If mortality occurred for an embryo (at either 24 or 120 hpf), the non-mortality endpoints were not measured.

| SMILES | outcome | AC50 |
| --- | --- | --- |
| O=c1[nH]c2ccc(S(=O)CCN3CCC(Cc4ccc(F)cc4)CC3)cc2o1 (stereo not given) | inactive | – |
| CC(C)(O)c1coc(S(=O)(=O)NC(=O)Nc2c3c(cc4c2CCC4)CCC3)c1 | inactive | – |
| O=C(O)CC(O)C(=O)O (stereo not given) | inactive | – |
| O=C(O)c1cc(N=Nc2ccc(S(=O)(=O)Nc3ccccn3)cc2)ccc1O | inactive | – |
| CCCCCCCCO | inactive | – |
| CNS(=O)(=O)c1cc(C(=O)N2CCC(CCN3C4CCC3CC(n3c(C)nc5ccccc53)C4)(c3cccc(F)c3)CC2)c(Cl)cc1F (stereo not given) | inactive | – |
| O=C1CCCCCN1 | inactive | – |
| CC(C)CCCCCCCOC(=O)CCCCC(=O)OCCCCCCCC(C)C | inactive | – |
| CCOC(=O)COc1ccc2c(c1)CC(NCC(O)c1cccc(Cl)c1)CC2 (stereo not given) | inactive | – |
| C[C@](N)(Cc1ccc(O)c(O)c1)C(=O)O | inactive | – |
| Cc1c(-c2cccnc2)c2ccccc2n1CCCCC(=O)O | inactive | – |
| Nc1ccc(Nc2ccccc2)cc1 | – | 40 µM (active) |
| O=C(O)c1cccc(Oc2ccccc2)c1 | inactive | – |
| CC(O)CN(CCN(CC(C)O)CC(C)O)CC(C)O (stereo not given) | inactive | – |
| COCCOCCOCCOC | inactive | – |
| CC(C)CCO | inactive | – |
| On1ccccc1=S | – | 0.0293 µM (active) |
| CC/C(=C\C(=N/O)C(N)=O)C(C)[N+](=O)[O-] (stereo not given) | inactive | – |
| CCCCCCc1ccc(O)cc1O | inactive | – |
| O=C(CCCCCCCCc1cccnc1)N1CCC(C=C(c2ccccc2)c2ccccc2)CC1 | inactive | – |

| SMILES | outcome | AC50 |
| --- | --- | --- |
| CC(C)CCCCCCOC(=O)c1ccc(C(=O)OCCCCCCC(C)C)c(C(=O)OCCCCCCC(C)C)c1 | inactive | – |
| CCCCC(CC)COC(=O)c1ccc(C(=O)OCC(CC)CCCC)cc1 (stereo not given) | inactive | – |
| Oc1ccc2c(c1)-c1ccccc1C2 | – | 34.5 µM (active) |
| O=C(NS(=O)(=O)/C=C/c1ccccc1)c1ccc(F)cc1Cl | inactive | – |
| COc1ccc(/C=C/S(=O)(=O)NC(=O)c2ccc(C)cc2Cl)cc1 | inactive | – |
| CC(C)=CCC/C(C)=C\CO | inactive | – |
| CC(C)CC(C)(O)C#CC(C)(O)CC(C)C (stereo not given) | inactive | – |
| CC(=O)c1ccc2c(c1)[C@H](NC(=O)c1ccc(F)cc1)[C@@H](O)C(C)(C)O2 | inactive | – |
| CCCC(=O)OCC | inactive | – |
| Nc1nc2ncc(CNc3ccc(C(=O)N[C@@H](CCC(=O)O)C(=O)O)cc3)nc2c(=O)[nH]1 | inactive | – |
| CCCN(C1CCN(C(=O)C2CCNCC2)CC1)[C@@H]1CCc2ccc(OC)cc2C1 | inactive | – |
| Cc1ccc(N)cc1O | inactive | – |
| CCc1cc(SCc2sc(-c3ccc(C(F)(F)F)cc3)nc2CN2CCN(c3ccc(OC)cc3)CC2)ccc1OCC(=O)O | inactive | – |
| C=CC(=C)CCC=C(C)C | inactive | – |
| CCC(C)(C)C(=O)O[C@H]1C[C@@H](C)C=C2C=C[C@H](C)[C@H](CC[C@@H]3C[C@@H](O)CC(=O)O3)[C@H]21 | – | 0.64 µM (active) |
| CCCCCCCCCCCCc1ccccc1 | inactive | – |
| CCCCC(CC)COC(=O)CCCCCCCCC(=O)OCC(CC)CCCC (stereo not given) | inactive | – |
| CC1(C)C(=O)N(Br)C(=O)N1Br | inactive | – |
| CC[C@H]1OC(=O)[C@H](C)[C@@H](O[C@H]2C[C@@](C)(OC)[C@@H](O)[C@H](C)O2)[C@H](C)[C@@H](O[C@@H]2O[C@H](C)C[C@H](N(C)C)[C@H]2O)[C@](C)(O)C[C@@H](C)C(=O)[C@H](C)[C@@H](O)[C@]1(C)O | inactive | – |
| CC(=O)OC[C@H]1O[C@@](COC(C)=O)(O[C@H]2O[C@H](COC(C)=O)[C@@H](OC(C)=O)[C@H](OC(C)=O)[C@H]2OC(C)=O)[C@@H](OC(C)=O)[C@@H]1OC(C)=O | inactive | – |
